Molecules are shown by their SMILES. About 83,000 compounds went through this panel and 20% of them were active in at least one assay; those are over-represented in the sample as a whole.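 How to read the values: 0–100, growth inhibition (40 = 60% inhibited); 0, no net growth; -100 to 0, cell death (-40 = 40% of starting cells died; -100 = all dead).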 Calls of active or inactive are those of the source. How the source made its calls: active means growth percent below 10; inactive means the rest.

For the experiment, the system named is HL-60(TB) leukemia. In words: NCI-60 one-dose screen, 48 h (100 = growth as untreated, 0 = no growth, -100 = all killed). The note with it: 10 µM unless noted.
For the molecule `COc1cc(/C=C2\C(=O)N(CCCCn3c4ccccc4c(=O)c4ccccc43)c3ccccc32)cc(OC)c1O`, the growth was 53.5% (inactive).

Turning to `COc1cc(Nc2ncnc(Nc3ccc4c(n3)NC(=O)C(C)(C)O4)n2)cc(OC)c1OC`, the growth is 46.8% (inactive).

Consider `NC(=O)c1ncn([C@@H]2O[C@H](CO)[C@@H](O)[C@H]2O)n1`, for which the growth was 109% (inactive).

For the molecule `CNC(=S)NNC(=O)C1CC1`, the growth was 73.3% (inactive).

On to `COc1ccc(-c2cnc(-c3ccncc3-c3cccc(OC)c3)o2)cc1`, for which the growth is 0.0287% (active).

Regarding `COc1cc(C2C3=C(COC3=O)N(CCO)c3cc4c(cc32)OCO4)cc(OC)c1O` (stereo not given), the growth was 4.08% (active).

For `CC(C)N(CCNc1nc(C(Cl)(Cl)Cl)nc2cc(Cl)ccc12)C(C)C`, the growth was -0.349% (active).

As to `O=C(/C=C/c1ccc(Cl)nc1)c1ccc(Cl)cc1Cl`, the growth is 67.4% (inactive).

With `C=C(C)C(C(=O)OCC)(C(=O)OCC)C(C)C`, the growth was 118% (inactive).

`Cc1cc(Oc2ccccc2)ccc1Nc1ncnc2ccc(-c3cnc(Cl)c(NS(C)(=O)=O)c3)cc12`: the growth was 30.3% (inactive).

Regarding `COC(=O)c1cc2c(=O)[nH]cc3c2c(n1)CCC3`, the growth is 74.6% (inactive).

With `CN1Cn2c(ccc2C(F)(F)F)C(=O)CS1(=O)=O`, the growth is 108% (inactive).

Regarding `COC(=O)c1c2c(n3ccc(C)cc13)C(=O)c1ccccc1C2=O`, the growth is 57.6% (inactive).

Take `CC/C=C\C[C@H](O)C/C=C1/C(=O)C=C[C@@H]1C/C=C\CCCC(=O)OC`: the growth is -12.3% (active).

With `O=C(Oc1cccnc1)c1ccsc1Nc1ccnc(C(F)(F)F)c1`, the growth is 25.9% (inactive).

`O=C1/C(=C/c2ccc(Cl)cc2)CN(Cc2cn(CCCNc3ccnc4cc(Cl)ccc34)nn2)C/C1=C\c1ccc(Cl)cc1`: the growth is -46.7% (active).

As for `C=C1c2c(C)nn(-c3ccc(O)cc3)c2N(C)C23C[C@@H]1C1(C)c4c(C)nn(-c5ccc(O)cc5)c4N(C)C(C)(C[C@H]12)C3` (stereo not given in full), the growth was 4.76% (active).

As to `COc1ccc(C)cc1OC`, the growth was 94.3% (inactive).

Consider `Clc1ccccc1Nc1nnc(-c2ccncc2)s1`, for which the growth was 79.1% (inactive).

As for `CNc1ccc(Br)c2c1C(=O)c1ccccc1C2=O`, the growth is 97.1% (inactive).

Turning to `CNC(=S)N/N=C/CSC/C=N/NC(=S)NC`, the growth was 85% (inactive).

Regarding `C=C(C)[C@@H]1CC[C@]2(C(N)=O)CC[C@]3(C)[C@H](CC[C@@H]4[C@@]5(C)C/C(=C/c6ccco6)C(=O)C(C)(C)[C@@H]5CC[C@]43C)[C@@H]12`, the growth is 93.2% (inactive).

As to `CC(=O)CCC(=O)OCc1cc(=O)c(O)co1`, the growth was 95% (inactive).

In the case of `COc1ccc(C2C(N)=NNC2c2cccc(O)c2)cc1` (stereo not given), the growth was 97.9% (inactive).

Consider `COc1ccc2c(c1)c(-c1nc(-c3c[nH]c4ncccc34)cs1)cn2CCO`, for which the growth was 58% (inactive).

Take `Cc1cc(C)c(CCc2cc(C)c(C)cc2C)cc1C`: the growth was 99.9% (inactive).

For the molecule `COc1ccc(Nc2ncc(Br)c(NCCCNC(=O)c3cccs3)n2)cc1`, the growth was 17.7% (inactive).

In the case of `C1=C2CCCC3=Cc4ccccc4OC23Oc2ccccc21`, the growth is 8.47% (active).

As to `COc1cccc(C(=O)OCCn2nc3c4c(cccc42)C(=O)c2ccccc2-3)c1O`, the growth is 0.071% (active).

Consider `Clc1ccc(C2=NN=C3C(Cc4ccccc4)=Nc4ccccc4N3C2)cc1`, for which the growth was 25.2% (inactive).

`CCN(CC)c1ccc(C(O)C2=CC(=O)c3ccccc3C2=O)cc1` (stereo not given): the growth was -1.99% (active).

As to `Cc1sc2nc(NCc3ccccc3)[nH]c(=O)c2c1C`, the growth was 22.4% (inactive).

In the case of `COc1cc(/C=C/C(=O)c2ccc(NC(=O)CSc3nnc(-c4cc(-c5ccccc5)nc5ccccc45)n3-c3ccccc3)cc2)cc(OC)c1OC`, the growth was 84.9% (inactive).

For the molecule `COc1cc(NC(=O)CSc2nc3ccc(C)cc3c(=O)n2-c2ccccc2)cc(OC)c1OC`, the growth was 89.1% (inactive).

As for `NC(=O)NC(=O)c1ccc(Cl)cc1`, the growth is 95% (inactive).

Consider `CCC(=O)Nc1nnc(Cc2ccc(OC)c(OC)c2)s1`, for which the growth was 53.2% (inactive).

As to `Cc1ccc(OCCOCCOCCOCCOCCOc2ccc(C)n(O)c2=S)c(=S)n1O`, the growth was -16.5% (active).

With `COc1cc(CSc2nc3ccc(Cl)cc3c(=O)n2-c2ccccc2)cc(OC)c1OC`, the growth was 90.8% (inactive).

For the molecule `CC(C)c1ncc([N+](=O)[O-])n1C`, the growth is 118% (inactive).

In the case of `O=C(COc1ccc(/C=C2\COc3ccccc3C2=O)cc1)Nc1nccs1`, the growth is -11.4% (active).
